# Screens as filed in PubChem BioAssay.
# Sampled rows, rich in hits. Any-hit rate of the full collection: about 2.3%.
# Nrf2 inh: inhibitors of Nrf2 signaling; A549 ARE-Fluc reporter, luciferase luminescence, 18-24 h; Potency, µM (doses to about 46 µM), inactives show top-dose activity change, negative = inhibition, usual class: inhibitors; actives 2.1% (n = 360,000); further: potency means the concentration at half of the fitted maximal effect; on the % scale 0 is the no-effect control and ±100 the full control effect; nearly all actives have a fitted effect of over 60% in size
#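 Reporter: ARE-Fluc in A549. Exposure: 18-24 h, 37 °C, 5% CO2, 5% FBS OPTI-MEM. Readouts: fluorescent cytotoxicity (CellTiter-Fluor), then luminescent Nrf2 signal after BugLite.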
# IL2 activator: IL-2 activation; IL-2 activation reporter assay, cell-based qHTS; stimulated with anti-CD3/CD4/CD28 beads; in transgenic mouse T cells; actives 0.065% (n = 360,000); activation, % (series mostly up to about 46 µM); in the data active means activation above about 50%; inconclusive means mostly about 30% to 49%; further: 0% is about no effect
#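 Readout: EGFP and DsRed signals by fluorescent plate cytometry. Unstimulated transgenic mouse T cells received compound 60 min before antibody-bead stimulation, then incubated 18 h at 37 degrees C.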
# Nrf2 ARE act: activators of Nrf2 (ARE) signaling. Potency, µM (top dose mostly 46.1 µM), for inactives: top-dose activation, usual class: activators. actives 0.31% (n = 410,000). AREc32 ARE-luciferase reporter (MCF7-derived line), luminescence, 24 h. AID 624171; further: potency means the concentration at half of the fitted maximal effect; % of control where 0% means no effect; nearly all actives have a fitted effect of over 65% in size
#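 ARE activation measured as luciferase luminescence (Steady-Glo, 30 min RT) in AREc32_Fluc cells after 24 hr compound exposure at 37 deg C, 5% CO2; cells seeded overnight at 1000/well in OPTI-MEM, 5% FBS.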
# A549 viability: A549 cytotoxicity, counter-screen for Nrf2 inhibitors. actives 0.16% (n = 390,000). AID 504648. Potency, µM (doses to about 46 µM), for inactives: at the top dose activity change, negative = cytotoxicity, hits mostly inhibitors. A549 ARE-Fluc cells, CellTiter-Fluor viability, 18-24 h; further: potency means the concentration at half of the fitted maximal effect; on the % scale 0 is the no-effect control and ±100 the full control effect
#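 A549 ARE_Fluc cells in 5% FBS OPTI-MEM were exposed to compounds in concentration-response for 18-24 h at 37 deg C. Viability was read by CellTiter-Fluor fluorescence (Ex 405/Em 525) after 30 min, before the luciferase read.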
# * hit, by the source's call; ? = inconclusive; · = not tested or not shown; ! = not active in a repeat; [ ] = remark or other dose. Unless noted, the call rests on the fitted dose curve; in most records, active means well fitted curve in the direction sought with a large enough effect; inconclusive means small, poorly fitted or top-dose-only effect, or another doubt; inactive means no such curve, though single readings can be large; an effect the other way counts as inactive or inconclusive.
SMILES,Nrf2 inh,IL2 activator,Nrf2 ARE act,A549 viability
CC(=O)Nc1ccc(C(=O)Nc2cccc(S(=O)(=O)N(C)c3ccccc3)c2)cc1,?,-0.3,-1.6%,1.1%
CCOC(=O)c1c(C)[nH]c(CCC(=O)NCc2ccc(N(C)C)cc2)c1C,·,·,-0.3%,-6.7%
CCc1ccc(NC(=O)C2=CC(c3cccs3)=NS(=O)(=O)N2C)cc1,16.4µM*!,-1.7,-0.7%,-16.3%
COc1cccc(CN(C)C(=O)c2ccc3c(=O)n4c(nc3c2)CCC4)c1OC,?,-0.3,0.1%,-4.8%
Nc1c(C(O)(C(F)(F)F)C(F)(F)F)cc(C(O)(C(F)(F)F)C(F)(F)F)c2ccccc12,14.6µM*,-1.8,-0.3%,?
Cc1cccc(CCNC(=O)CCc2c(C)nc3c(c(C)nn3-c3ccccc3)c2C)c1,23.1µM*,·,0.0%,-17.8%
CCN(CC)S(=O)(=O)c1ccc2c(c1)N(CC(=O)NCCCN1CCN(c3cc(C)ccc3C)CC1)C(=O)CO2,·,·,-0.2%,-22.1%
CCc1nc(C)cn1S(=O)(=O)c1cc(Br)ccc1OC,23.1µM*,-1.6,-0.3%,?
O=C(/C=C/c1ccco1)Nc1ccc(-c2nc3ccccc3[nH]2)cc1,-4.5%,-1.5,?,23.1µM*
CCc1ccc(S(=O)(=O)Nc2cccc(C3OCCCO3)c2)cc1,10.3µM*,0.0,-0.2%,-1.8%
CC(C)C[C@H](NC(=O)OC(C)(C)C)C(=O)N/N=C/C1=Cc2ccccc2OC1C (stereo not given in full),20.6µM*,-2.6,3.1%,?
COC(=O)c1ccccc1NC(=O)C1CCCN(C(=O)c2cnn(-c3ccc(F)cc3)c2-n2cccc2)C1 (stereo not given),-2.9%,·,-0.4%,-6.0%
CC1CCC2(CC1)NC(=O)N(Cc1cccc(C(F)(F)F)c1)C2=O (stereo not given),18.4µM*,-0.2,6.5%,-0.8%
CN(C(=O)c1ccc(NC(=O)Cc2cccc(NC(=O)C3CCCN(C(=O)C4CCC4)C3)c2)cc1)C1CC1 (stereo not given),-8.4%,-0.1,0.7%,8.1%
O=C(NCc1ccco1)c1ccc2c(c1)N(Cc1ccccc1)C(=O)CS2,23.1µM*,0.0,5.4%,-1.4%
Cc1ccc(S(=O)(=O)N2CCOCC2)cc1C(=O)Nc1ccc(N2CCCCCC2)cc1,20.6µM*,-1.0,3.6%,-20.3%
Cc1ccc(/C=N/NC(=O)CSc2nc3ccccc3c(=O)n2-c2ccccc2)s1,10.4%,0.3,0.3%,-1.1%
CC(C)N(C(=O)[C@H]1CC(CC(=O)NCC23CC4CC(CC(C4)C2)C3)C(=O)N2CCc3c([nH]c4ccccc34)[C@]12C)C(C)C (stereo not given in full),25.9µM*,-1.0,-1.3%,?
CN1CC(c2ccccn2)C2(SC(=S)N(Cc3ccccc3)C2=O)C12C(=O)Nc1ccccc12 (stereo not given),23.1µM*,-1.8,2.1%,0.5%
Cc1ccc(S(=O)(=O)NCc2ccccc2)cc1C(=O)N(C)Cc1ccc(F)cc1,23.1µM*,-0.8,-0.7%,-11.7%
COc1ccc(NS(=O)(=O)c2ccc(NC(=S)NC(=O)c3ccc(Br)cc3)cc2)nn1,-11.3%,-2.0,0.1%,1.3%
c1ccc(-c2nc(-c3ccc(-c4ccon4)s3)no2)cc1,?,0.5,10.1%,11.0%
COc1ccc(C2=CC(c3ccc(F)cc3)n3nnnc3N2)cc1 (stereo not given),20.9%,-1.9,6.0%,5.5%
Cc1cc2c(s1)c1cnn(Cc3ccccc3F)c(=O)c1n2C(C)C,?,·,·,3.5%
NS(=O)(=O)c1ccc(N=Nc2c[nH]c(=O)c(O)c2)cc1,-21.0%,0.1,23.7%,23.1µM*
SMILES,Nrf2 inh,IL2 activator,Nrf2 ARE act,A549 viability
O=C(NCc1cccnc1)C(=O)NCC(c1ccco1)N1CCN(c2ccc(F)cc2)CC1 (stereo not given),20.6µM*,-2.9,1.8%,-5.2%
CC1=C(C(=O)Nc2ccc(C)cc2C)C(c2ccc(O)cc2)n2nnnc2N1 (stereo not given),-2.9%,·,5.5%,0.1%
Cc1ccc(S(=O)(=O)ON2C(=O)c3cccc4cccc(c34)C2=O)cc1,-3.0%,1.6,5.5%,0.6%
Cc1sc(NC(=O)c2ccco2)c(C(Nc2ccccn2)c2ccccc2)c1C (stereo not given),20.6µM*,-2.5,9.1%,-5.8%
COc1ccc(S(=O)(=O)NCCCCC(=O)O)cc1C(=O)O,16.4µM*,0.9,-0.5%,-32.9%
COc1cccc(C)c1NC(=O)C(OC(=O)CNC(=O)c1ccccc1)c1ccccc1 (stereo not given),16.7%,·,·,0.2%
Cc1ccc(NC(=O)Nc2ccc3c(c2)N(C)C(=O)CS3)cc1C,?,-1.9,-0.5%,-11.5%
O=C(Nc1nc(-c2cc(Cl)sc2Cl)cs1)c1ccccc1,?,1.3,10µM*,?
Cc1[nH]n2c(=O)cc(-c3ccccc3Cl)nc2c1-c1ccccc1,18.4µM*,·,-0.9%,-18.0%
CCOC(=O)C1CCCN(C(=O)c2ccc3c(c2)sc2nc(-c4cccc(OC)c4)cn23)C1 (stereo not given),16.4µM*,·,4.0%,-6.9%
COc1ccc(CNc2ncnc3ccc(-c4c(C)noc4C)cc23)cc1,-18.9%,·,·,9.2%
COc1cccc(/C=C/C(=O)c2c(O)cc(C)oc2=O)c1O,-2.1%,1.1,?,-11.0%
Cn1c(N)c(C(=O)COC(=O)C2(c3ccc(Cl)cc3)CCCC2)c(=O)n(C)c1=O,18.4µM*,-2.4,0.1%,?
CCOC(=O)c1c(-c2ccc(C)o2)csc1NC(=O)COC(=O)c1ccc(NC(N)=O)cc1,16.4µM*,-2.0,19.5%,-11.4%
O=C(Nc1ccc2c(c1)OCCO2)c1ccc(Cl)c(S(=O)(=O)N2CCOCC2)c1,-12.9%,-4.1,0.8%,-13.6%
O=C(Nc1ccc(OC(F)(F)F)cc1)c1[nH]ncc1[N+](=O)[O-],7.31µM*,1.1,?,?
COc1ccc(-c2cc(C3C4C=CCC(C)C4C(=O)N3Cc3ccccc3)ccc2F)cc1 (stereo not given),-27.6%,·,·,10.9%
O=C1CN(C(=O)CSc2nc(-c3ccc(Cl)cc3)cs2)c2ccccc2N1,23.1µM*,-2.9,4.4%,1.3%
Cc1cccc(S(=O)(=O)c2c(N)n(Cc3ccco3)c3nc4ccccc4nc23)c1,?,2.1,0.1%,-19.2%
CCc1ccc(NS(=O)(=O)c2ccc(-c3cc(C)no3)cc2)cc1,?,·,-0.6%,3.7%
COc1ccc(NC(=O)CSc2nc(-c3cccs3)cc(C(F)(F)F)n2)cc1OC,·,·,-0.7%,-14.0%
COC(=O)c1c(N)sc(Cc2ccccc2)c1C,5.1%,-2.6,0.5%,4.5%
Cc1ccc2oc(=O)c(/C=C(\O)c3ccco3)nc2c1,?,6.3,?,-1.7%
CCOC(=O)c1ccccc1N/C=C/C(=O)c1ccccc1,?,-1.0,10µM*,-1.2%
Cc1noc(C)c1COC(=O)c1ccccc1Sc1ccccc1C#N,18.4µM*,-1.9,0.1%,-10.5%
O=C(Nc1cccc(S(=O)(=O)N2CCOCC2)c1)c1ccc2c(=O)n3c(nc2c1)CCCCC3,20.6µM*,-0.9,0.4%,?
CC1Cc2cc(S(=O)(=O)CCC(=O)Nc3ccc(F)cc3Cl)ccc2N1C(=O)C1CC1 (stereo not given),-21.7%,·,-1.1%,-1.1%
O=S(=O)(Nc1cccc2ccccc12)c1cccc2ccccc12,18.4µM*,·,·,-24.1%
Clc1cccc(-c2nc3c4ccccc4ccn3c2Cc2ccsc2)c1,·,0.8,?,·
COc1ccccc1Nc1ncc2c(n1)CCN(CC(C)C)C2,·,·,1.2%,-4.1%
